Assay results as given in PubChem BioAssay.

test: binders of probe aFGF2 on microarray, primary screen, stem cell growth factor project, biochemical, small-molecule microarray, fluorescence 635/667 (AID 1067); details: higher = more signal;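 also: measures binding of biotinylated aFGF2 protein to printed compounds on slides; z-score merges feature fluorescence and signal-to-noise across triplicate slides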

**Q.** For `O=C1c2ccccc2[C@](Cc2ccccc2I)(C(=O)O)[C@H](c2ccc(CO)cc2)N1Cc1ccccc1C(F)(F)F`, which composite z-score is on record?
**A.** -0.21

**Q.** For `C=CCN1C(=O)[C@@]2(O[C@@H](CCO)[C@H]([Si](C)(C)c3ccc(OC)cc3)[C@H]2C)c2cc(NC(C)=O)ccc21`, which composite z-score is on record?
**A.** -0.0887

**Q.** With `O=C1O[C@@H](c2ccccc2)[C@@H](c2ccccc2)N2[C@@H](c3ccc(O)cc3)[C@]3(C(=O)Nc4ccccc43)[C@@H](C(=O)NC[C@H](O)c3ccccc3)[C@H]12` as the compound, how does the composite z-score read?
**A.** -0.141

**Q.** For `C=C(CCCC)C(=O)CC[C@@H](OC(=O)c1ccccc1-c1ccccc1C(=O)O)c1ccc(CO)o1`, which composite z-score is on record?
**A.** -0.0291

**Q.** With `COCCOC(=O)N1C(=O)[C@@]2(c3cc(C#CCCO)ccc31)[C@H](c1ccc(O)cc1)N1[C@H](c3ccccc3)[C@H](c3ccccc3)OC(=O)[C@H]1[C@@H]2C(=O)N1CCCCCCC1` as the compound, how does the composite z-score read?
**A.** 0.2

**Q.** For `O=C(NCC(O)CO)[C@]1(CCS(=O)(=O)c2ccccc2)N=C(c2ccc(OCCCO)cc2)O[C@@H]1c1ccccc1` (stereo not given in full), which composite z-score is on record?
**A.** -0.0064

**Q.** Which composite z-score does the source give for `CC(C)NC(=O)[C@@H]1c2ccccc2C(=O)N(C2CCCCC2)[C@H]1c1ccc(CO)cc1` here?
**A.** 0.0703

**Q.** For `CCOC(=O)C=Cc1cccc(OC)c1O`, which composite z-score is on record?
**A.** -0.0894

**Q.** Which composite z-score does the source give for `NC(=O)NCC#Cc1ccc2c(c1)[C@]1(C(=O)N2)[C@H](C(=O)NC[C@H](O)c2ccccc2)[C@H]2C(=O)O[C@H](c3ccccc3)[C@H](c3ccccc3)N2[C@@H]1c1ccccc1OCCO` here?
**A.** -0.0934

**Q.** With `CN1C(=O)C2C(C1=O)C1C=C(c3ccc(CO)cc3)C2C(C2CC2)N1Cc1cc2c(cc1Br)OCO2` (stereo not given) as the compound, how does the composite z-score read?
**A.** -0.0171

**Q.** With `O=C1OCCC/C=C\[C@H]2OC34C=CCN(Cn5nnc6ccccc65)C(=O)[C@H]3N(CCCO)C(=O)[C@@H]4C12` (stereo not given in full) as the compound, how does the composite z-score read?
**A.** -0.017

**Q.** For `CC(C)N1C(=O)c2ccccc2[C@](C)(C(=O)NC2CC2)[C@@H]1c1ccc(CO)cc1`, which composite z-score is on record?
**A.** -0.129

**Q.** Which composite z-score does the source give for `O=C1C2C=CC(C(O)CCc3ccccc3)N(Nc3ccccc3)C2C(=O)N1c1ccccc1` (stereo not given) here?
**A.** 0.288

**Q.** For `O=C1O[C@H](c2ccccc2)[C@H](c2ccccc2)N2[C@H]1[C@@H](C(=O)N1CCCCCCC1)[C@]1(C(=O)Nc3ccc(C#CC4=CCCCC4)cc31)[C@H]2c1ccc(O)cc1`, which composite z-score is on record?
**A.** 1.05

**Q.** With `CC(C)OC(=O)C1=CCC(c2cccc(Cl)c2)O1` (stereo not given) as the compound, how does the composite z-score read?
**A.** -0.0717

**Q.** For `C=CCN1C(=O)[C@@]2(O[C@@H](CCO)[C@H]([Si](C)(C)c3ccc(OC)cc3)[C@H]2C)c2cc(N3C(=O)COc4ccccc43)ccc21`, which composite z-score is on record?
**A.** -0.0293

**Q.** Which composite z-score does the source give for `C=CCC(OC(C)=O)[C@@H]1[C@@H](N(Cc2ccc(-c3ccccc3)cc2)C(=O)c2ccc(C)cc2)c2cc(OCCCO)ccc2N1C(=O)c1ccc2ccccc2n1` (stereo not given in full) here?
**A.** -0.0434

**Q.** Which composite z-score does the source give for `COCCOC(=O)N1C(=O)[C@@]2(c3cc(C#CC4=CCCCC4)ccc31)[C@H](c1ccc(OCCO)cc1)N1[C@H](c3ccccc3)[C@H](c3ccccc3)OC(=O)[C@H]1[C@@H]2C(=O)Nc1nc2ccccc2s1` here?
**A.** -0.104

**Q.** For `O=[N+]([O-])c1ccc(C[n+]2ccc(CCCO)cc2)o1`, which composite z-score is on record?
**A.** 0.0609

**Q.** Which composite z-score does the source give for `C=C(C)[C@@H]1CC=C(C(O)C2C=CC3C(=O)N(Cc4ccccc4)C(=O)C3N2n2cnnc2)CC1` (stereo not given in full) here?
**A.** -0.0877

**Q.** With `CCCNC(=O)[C@@]1(C)c2ccccc2C(=O)N(Cc2cc(F)cc(C(F)(F)F)c2)[C@H]1c1ccc(CO)cc1` as the compound, how does the composite z-score read?
**A.** -0.0901

**Q.** Which composite z-score does the source give for `CO[C@H]1O[C@H](CO)[C@@H](OC(=O)Nc2cccc(F)c2)[C@H](OC(=O)Nc2ccccc2-c2ccccc2)[C@@H]1OC(=O)Nc1ccccc1-c1ccccc1` here?
**A.** 0.111

**Q.** For `CCOC(=O)N1C(c2ccc(OCCCO)cc2)=NC(C(=O)OC)N1C(=O)OCC` (stereo not given), which composite z-score is on record?
**A.** 0.0794

**Q.** Which composite z-score does the source give for `COCCCNC(=O)[C@@]1(Cc2ccccc2I)c2ccccc2C(=O)N(Cc2ccccc2)[C@H]1c1ccc(CO)cc1` here?
**A.** -0.142

**Q.** Which composite z-score does the source give for `COc1ccc(C#Cc2ccc3c(c2)[C@]2(C(=O)N3)[C@H](C(=O)N3CCN(c4ncccn4)CC3)[C@H]3C(=O)O[C@H](c4ccccc4)[C@H](c4ccccc4)N3[C@@H]2c2ccc(O)cc2)cc1` here?
**A.** -0.232

**Q.** With `CN(C)CCCC[C@@H]1NC(=O)[C@@H]2C[C@H](C(=O)NCc3ccc(F)cc3)[C@H](c3cccc(OCCO)c3)N2C1=O` as the compound, how does the composite z-score read?
**A.** -0.0707

**Q.** Which composite z-score does the source give for `O=C1O[C@@H](c2ccccc2)[C@@H](c2ccccc2)N2[C@@H](c3ccc(O)cc3)[C@]3(C(=O)Nc4ccc(C#CCCO)cc43)[C@@H](C(=O)O)[C@H]12` here?
**A.** 0.548

**Q.** With `CC(C)NC(=O)[C@@]1(c2ccc([N+](=O)[O-])cc2)CC(=O)N(C(C)C)[C@@H]1c1ccc(CO)cc1` as the compound, how does the composite z-score read?
**A.** -0.134

**Q.** With `C=CCC(OC(C)=O)[C@@H]1[C@@H](N(Cc2ccc(-c3cccc(C(F)(F)F)c3)o2)C(=O)Cc2ccc(OC)cc2)c2cc(OCCCO)ccc2N1C(=O)Cc1ccc(OC)cc1` (stereo not given in full) as the compound, how does the composite z-score read?
**A.** -0.0739

**Q.** With `C[n+]1ccc2ccc(O)cc2c1` as the compound, how does the composite z-score read?
**A.** -0.081

**Q.** Which composite z-score does the source give for `C=C(CCCC)/C(=C/C[C@H](OC(C)=O)c1ccc(CO)o1)c1cc(C(=O)OC)ccc1OC` here?
**A.** -0.0333

**Q.** With `COCCOC(=O)N1C(=O)[C@@]2(c3cc(C#Cc4ccc(OC)cc4)ccc31)[C@H](c1ccc(OCCO)cc1)N1[C@H](c3ccccc3)[C@H](c3ccccc3)OC(=O)[C@H]1[C@@H]2C(=O)N1CCc2cc(OC)c(OC)cc2C1` as the compound, how does the composite z-score read?
**A.** 0.0051

**Q.** For `CC(C)C(O)C1C=CC2C(=O)N(C)C(=O)C2N1N1CCCCC1` (stereo not given), which composite z-score is on record?
**A.** -0.0412

**Q.** With `CCN(CC)c1ccc(N2CC=CC34O[C@@H]5C=CCOC(=O)[C@@H]5[C@H]3C(=O)N(CCCCCO)[C@@H]4C2=O)cc1` (stereo not given in full) as the compound, how does the composite z-score read?
**A.** -0.129

**Q.** For `Cc1cc(C)c(C(O)C2C=CC3C(=O)NC(=O)C3N2Nc2ccccn2)c(C)c1` (stereo not given), which composite z-score is on record?
**A.** -0.0878
